The list is not random: actives were taken first. Their share in the collection is about 2.4%.
NOD2-RIPK2 inh – inhibitors of human NOD2-RIPK2 interaction. O43353. CHO BLA complementation NOD2-RIPK2, CCF4 ratio. inhibition, % at 4.98 µM. actives 0.38% (n = 360,000); in the data active = inhibition above about 21%;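 note: 0% = vehicle only and 100% = reference blocker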
TLR4 MyD88 comp – blocks binding of human TLR4 to MyD88 | O00206+Q99836 | HeLa CL3-4 TLR4/MyD88 BLA complementation, FRET ratio | inhibition, % at 8.4 µM | actives 0.18% (n = 200,000); in the data active = inhibition above about 25%;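 note: 0% = vehicle and 100% = reference inhibitor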
Target sequence (O00206 whole entry, looked up): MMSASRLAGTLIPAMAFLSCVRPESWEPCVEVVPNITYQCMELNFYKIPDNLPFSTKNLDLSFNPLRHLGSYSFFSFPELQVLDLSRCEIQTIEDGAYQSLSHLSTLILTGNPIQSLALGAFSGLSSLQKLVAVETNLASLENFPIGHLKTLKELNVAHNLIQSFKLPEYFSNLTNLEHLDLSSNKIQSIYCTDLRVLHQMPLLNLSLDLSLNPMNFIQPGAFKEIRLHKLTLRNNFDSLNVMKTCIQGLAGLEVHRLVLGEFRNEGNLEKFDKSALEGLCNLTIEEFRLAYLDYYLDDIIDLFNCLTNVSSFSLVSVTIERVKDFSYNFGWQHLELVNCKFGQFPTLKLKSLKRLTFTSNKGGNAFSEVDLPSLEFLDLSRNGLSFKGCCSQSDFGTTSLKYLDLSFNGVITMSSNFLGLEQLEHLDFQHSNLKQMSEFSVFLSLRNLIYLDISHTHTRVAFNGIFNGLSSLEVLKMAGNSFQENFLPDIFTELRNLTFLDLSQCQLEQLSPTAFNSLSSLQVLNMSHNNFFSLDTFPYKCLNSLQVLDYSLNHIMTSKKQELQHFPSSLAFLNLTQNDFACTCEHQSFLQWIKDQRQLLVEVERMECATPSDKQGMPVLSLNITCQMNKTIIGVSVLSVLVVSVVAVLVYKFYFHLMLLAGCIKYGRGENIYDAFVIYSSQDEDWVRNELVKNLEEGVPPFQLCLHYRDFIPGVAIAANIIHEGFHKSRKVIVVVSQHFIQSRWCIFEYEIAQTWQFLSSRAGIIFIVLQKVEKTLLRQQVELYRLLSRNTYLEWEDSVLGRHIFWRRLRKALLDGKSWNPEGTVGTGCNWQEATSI
Target sequence (Q99836 whole entry, looked up): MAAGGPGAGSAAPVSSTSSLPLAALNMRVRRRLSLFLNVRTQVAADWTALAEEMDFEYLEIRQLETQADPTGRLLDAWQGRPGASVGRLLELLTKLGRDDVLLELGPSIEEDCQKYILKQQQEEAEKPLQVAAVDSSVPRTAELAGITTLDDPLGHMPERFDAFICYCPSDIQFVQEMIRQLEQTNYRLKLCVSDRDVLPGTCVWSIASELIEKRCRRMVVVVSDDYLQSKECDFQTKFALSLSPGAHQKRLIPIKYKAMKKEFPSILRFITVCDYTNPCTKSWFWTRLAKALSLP
HSF1 activator – increases HSF-1 driven luciferase reporter signal | NIH3T3-HGL HSF-1 luciferase reporter, MG132, 8 h; 100% = twice DMSO control signal | actives 1.7% (n = 300,000) | activation, % at 9 µM;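 active = mean replicate activation of at least 50% with a set share of replicates each reaching 50%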;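 note: 0% = median of the neutral control wells and 100% = twice that signal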
TLR9-MyD88 inh – TLR9-MyD88 interaction inhibition. AID 504734. Q9NR96+Q99836. actives 0.21% (n = 340,000). inhibition, % at 4.98 µM. CHO BLA complementation TLR9-MyD88, CCF4 FRET ratio;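 active = inhibition above the mean over all tested compounds plus 3 SD, cut at about 21% in these data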;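 note: 0% = DMSO only wells and 100% = clavulanate BLA inhibitor control wells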
HSF1 inhib – HSF1 inhibition; AID 2098; activity change, negative = inhibition, % at 7.5 µM (by protocol); actives 0.77% (n = 300,000); NIH3T3-HGL HSE-luciferase, MG132-induced, luminescence 8 h; active compounds read low;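 active = more than half of replicate wells show activity change below -50%, luminescence cut by over half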;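 note: luciferase reports HSF-1 transcriptional activity via heat shock element; 0% = median of DMSO wells and -100% = zero luminescence signal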
TLR9-MyD88 conf – confirmation of human TLR9-MyD88 binding inhibitors; inhibition, % at 4.98 µM; shares compounds with TLR9-MyD88 inh; AID 540250; CHO TLR9/MyD88 BLA complementation, CCF4 FRET ratio; actives 51% (n = 680);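 active = mean inhibition across three repeats above about 21% taken from the earlier screen, limit read from the data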;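 note: blue over green emission ratio reports constitutive TLR9 MyD88 association via BLA complementation; 0% = DMSO vehicle wells and 100% = clavulanate BLA inhibitor wells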
BLA counter-1 – counter-screen for TLR9-MyD88 inhibitors: non-selective beta-lactamase inhibitors; inhibition, % at 4.98 µM; CHO-BLA cells, CCF4 FRET ratio, BLA reporter; shares compounds with TLR9-MyD88 inh; actives 7% (n = 680);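 active = mean inhibition above a 50% cutoff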;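 note: counterscreen of TLR9-MyD88 hits on CMV-driven BLA in CHO-K1 cells; 0% = DMSO alone and 100% = clavulanate blocking BLA; higher means less blue over green ratio so more BLA blockade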
TLR9 CHO cytotox – CHO cell toxicity counter-screen for TLR9-MyD88 inhibitors | actives 39% (n = 680) | shares compounds with TLR9-MyD88 inh | inhibition, % at 4.98 µM | TLR9-MyD88 CHO cells cytotoxicity, luminescence | AID 588336; in the data active = inhibition above about 11%
NOD2-RIPK2 conf – confirmation of human NOD2-RIPK2 interaction inhibitors; CHO cells, NOD2-RIPK2 BLA complementation, CCF4 FRET; shares compounds with NOD2-RIPK2 inh; inhibition, % at 4.98 µM; actives 70% (n = 1,200);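 active = mean inhibition across replicates above a set limit taken from the earlier primary screen, cut at about 21% in these data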;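 note: 0% = DMSO-only wells and the high end = clavulanate BLA-blocked wells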
BLA counter-2 – counter-screen for NOD2-RIPK2 interaction inhibitors: BLA reporter | shares compounds with NOD2-RIPK2 inh | CHO BLA reporter, CCF4 FRET ratio, counterscreen | inhibition, % at 4.98 µM | actives 57% (n = 1,200);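 active = mean inhibition above the low-control mean inhibition plus three low-control SD, cut at about 11% in these data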;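 note: 0% = DMSO only wells and 100% = clavulanate high control wells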
The depositor's hits bear a star; nt = no result given.

SMILES	NOD2-RIPK2 inh	TLR4 MyD88 comp	HSF1 activator	TLR9-MyD88 inh	HSF1 inhib	TLR9-MyD88 conf	BLA counter-1	TLR9 CHO cytotox	NOD2-RIPK2 conf	BLA counter-2
COc1ccc(CCNC(=O)COC(=O)C2CC2C)cc1OC (centres undefined)	-5	nt	nt	7	nt	nt	nt	nt	nt	nt
CC(O)CN(CC(C)O)c1ccc2c(c1)Cc1cc([N+](=O)[O-])ccc1-2 (centres undefined)	60*	nt	nt	53*	nt	44*	45	5	22*	70*
CCOC(=O)[C@]12CCC=C1N(Cc1ccc3c(c1)OCO3)C(=O)[C@H](CC(=O)NCC1CCCCC1)C2	10	nt	nt	nt	nt	nt	nt	nt	nt	nt
O=C(c1ccccc1)c1ccccc1N1C(=O)C=CC1=O	70*	nt	27	33*	-4	26*	5	96*	69*	16*
Cc1nc(Nc2nc(CSc3nc4ccccc4[nH]3)cc(=O)[nH]2)nc2ccccc12	-36	3	2	-6	4	nt	nt	nt	nt	nt
CS(=O)(=O)c1ccc(C(=O)Nc2nc(-c3ccco3)c(-c3ccco3)s2)cc1	-15	nt	nt	10	nt	nt	nt	nt	nt	nt
COc1cccc(NC(=O)c2nc(S(C)(=O)=O)ncc2Cl)c1	74*	nt	43	45*	21	42*	33	100*	67*	32*
COC(=O)c1c(-c2ccc(N(C)C)cc2)sc2ccc(OC)cc12	38*	nt	nt	28*	nt	35*	42	2	49*	66*
COc1ccc(NC(=O)CN(C)S(=O)(=O)c2ccc3c(c2)CC(C)N3C(C)=O)c(OC)c1 (centres undefined)	-14	nt	-22	5	-2	nt	nt	nt	nt	nt
O=C1CCCC/C1=N\Nc1ccc(OCc2ccccc2)cc1	-5	-15	19	6	8	nt	nt	nt	nt	nt
COc1ccc(OC)c(S(=O)(=O)NCC(c2ccco2)S(=O)(=O)c2ccccc2)c1 (centres undefined)	-9	nt	-11	-1	-3	nt	nt	nt	nt	nt
COc1ccc(-c2cc3ccc(O)cc3oc2=O)cc1	39*	nt	51*	21*	26	17	26	1	43*	52*
Cc1ccc(C(=O)N/C(=C/c2ccc(-c3ccc([N+](=O)[O-])cc3)o2)C(=O)NCCCN(C)C)cc1	48*	nt	5	41*	-2	33*	28	6	57*	55*
Cc1cccc(C)c1OCC(=O)N=Nc1c(O)[nH]c2ccc(Br)cc12	-8	-1	-7	-2	-13	nt	nt	nt	nt	nt
CN(C)c1ccc(/C=C/c2ccc3ccccc3n2)cc1	46*	nt	-87	28*	-85*	38*	53*	53*	58*	71*
O=C(CN1C(=O)c2cccc3cccc1c23)Nc1ccccc1C(=O)NCc1ccco1	23*	-4	36	32*	23	8	12	3	22*	22*
CC(NC(=O)/C(C#N)=C/c1ccc([N+](=O)[O-])o1)c1ccccc1 (centres undefined)	52*	nt	-66	21*	-62*	36*	19	99*	51*	34*
N#Cc1sc2nc(-c3ccccc3)cc(C(F)(F)F)c2c1N	-1	-2	-10	0	3	nt	nt	nt	nt	nt
CC(=NNc1nc2ccccc2o1)c1cc2ccccc2cn1	43*	nt	-52	60*	-52	67*	66*	74*	90*	91*
CC(=O)c1sc(NC(C)c2ccccc2)nc1C (centres undefined)	3	nt	-9	-2	-2	nt	nt	nt	nt	nt
CC(=O)Oc1ccc(-c2cc3c(OC(C)=O)cc(OC(C)=O)cc3oc2=O)cc1	41*	nt	-2	37*	0	23*	26	3	53*	57*
COc1ccc(C2C=C(c3ccc(C)cc3)Nc3ncnn32)cc1 (centres undefined)	52*	19	-3	41*	-4	-2	1	-1	11	10
O=c1nc2c(O)cccn2c2c1c(=O)[nH]c1ccccc12	29*	10	23	22*	6	8	8	-2	33*	27*
CCN(CC)c1ccc(/C=C/c2cc(-c3ccccc3)c3ccccc3n2)cc1	69*	nt	0	55*	-15	70*	80*	5	80*	86*
COc1cc(OC)nc(-n2ncc(Br)c(Br)c2=O)n1	50*	7	nt	23*	nt	27*	22	100*	60*	10
SMILES	NOD2-RIPK2 inh	TLR4 MyD88 comp	HSF1 activator	TLR9-MyD88 inh	HSF1 inhib	TLR9-MyD88 conf	BLA counter-1	TLR9 CHO cytotox	NOD2-RIPK2 conf	BLA counter-2
CN(Cc1ccc(C(C)(C)C)cc1)C(=O)Cc1ccc(S(=O)(=O)N2CCOCC2)s1	5	nt	nt	2	nt	nt	nt	nt	nt	nt
CC(=O)Nc1cc2c3c(cccc3c1)-c1ccccc1-2	22*	nt	nt	24*	nt	17	15	1	19	36*
Cc1cc(NC(=O)CSc2nnc(C3CC3)n2C)no1	4	8	-6	-5	-2	nt	nt	nt	nt	nt
Cc1nnc(SCC(=O)N2c3ccccc3CC2C)s1 (centres undefined)	-25	0	14	3	8	nt	nt	nt	nt	nt
CCOC(=O)C1=C(CSc2nc(-c3ccccc3)ccc2C#N)OC(N)=C(C#N)C1c1ccccc1 (centres undefined)	36*	19	-22	32*	-16	6	6	20*	25*	25*
CCOC(=O)C1=C(C)Nc2sc(C(=O)c3ccc(OC)cc3)c(N)c2C1c1ccc(C(=O)OC)cc1 (centres undefined)	39*	10	-5	44*	-2	-1	9	7	5	20*
Cc1ccccc1C(N)=O	3	nt	nt	12	nt	nt	nt	nt	nt	nt
Cc1ccc(C2=NNC(c3cccc(F)c3)S2)cc1 (centres undefined)	-14	0	nt	0	nt	nt	nt	nt	nt	nt
CCOC(=O)c1sc(-c2ccc(C(F)(F)F)cc2)nc1O	25*	nt	-1	28*	-1	14	18	0	65*	67*
CS(=O)(=O)c1nc(-c2ccc(F)cc2)cc(C(F)(F)F)n1	62*	15	-92	40*	-93*	35*	8	97*	62*	12*
O=S(=O)(Nc1ccc(Cl)cn1)c1cccs1	-1	nt	-7	-6	3	nt	nt	nt	nt	nt
CCn1c(Cl)c(C=O)s/c1=N\S(=O)(=O)c1ccccc1	94*	nt	113*	48*	77	53*	29	96*	98*	38*

Bioassay records: PubChem BioAssay, several laboratories
